Bioassay records as filed in PubChem.
KDM5B inhibitor: blocks human KDM5B histone demethylase activity | Potency, µM (titrated, usually from 57.7 µM), most hits filed as inhibitors | KDM5B demethylase, FDH-coupled NADH fluorescence (FDH is formaldehyde dehydrogenase) | Q9UGL1 | AID 1347165 | hit rate 2.6% among 220,000; active means well fitted inhibition curve with a large enough effect; inconclusive means small, poorly fitted or top-dose-only effect; inactive means no such curve, though single readings can be large or run the other way; further: potency means the concentration at half of the fitted maximal effect; 0% is about no effect; nearly all actives have a fitted effect of over 70% in size
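Here, H3K4me3 peptide (12.5 µM in substrate mix) is demethylated by KDM5BΔAP, 200 nM final, after 10 min compound exposure. Formaldehyde product is coupled through FDH (0.25 U/mL in mix) to NADH fluorescence; 30-min ΔRFU feeds dose-response curves.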
IP6K1 inh: inhibitors of human IP6K1; Q92551; IP6K1 kinase, ADP-Glo luminescence, 2 h; active compounds read low; activity change, % (series mostly up to about 58 µM); hit rate 0.81% among 140,000; AID 1645851; in the data active means activity change below about -25%; further: on the % scale 0 is the no-effect control and ±100 the full control effect
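ADP-Glo luminescence measures ADP made by human IP6K1 during a 2 h RT reaction with ATP/IP6 (mix at 1.3 mM/130 uM); top library doses 57.5 and 19.1 uM final.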
* = called active by the depositor; i = inactive; ? = inconclusive; . = no result shown. A selection: hits, their analogues and other compounds. The true share with any hit is near 2.8%.

SMILES	KDM5B inhibitor	IP6K1 inh
CC(NC(=O)c1ccc2ccccc2n1)c1ccc(Cl)cc1 (stereo not drawn)	i	.
O=C(Nc1ccccc1)N[C@H]1CO[C@H]2[C@@H]1OC[C@@H]2Nc1nccc(-c2cccs2)n1	?	-10.3
CN(Cc1cccc(Cl)c1Cl)C(=O)CCc1c[nH]c2ccccc12	i	.
CNC(=O)Nc1ccc(C)n(CC(=O)N2CCN(c3ccccc3OC)CC2)c1=O	?	-11.1
COCCNC(=O)c1nc(-c2ccccc2)c2ccccn12	i	30.6
O=S(=O)(Nc1ccc(-c2ccc(N3CCOCC3)nn2)cc1)c1ccc(C(F)(F)F)cc1	i	.
O=C(NCCc1ccccc1F)c1ccncc1	i	.
Cc1cc(-c2nccc3c(=O)cc(N(C)C)oc23)ccn1	31.6µM*	-6.5
COc1cccc(-c2ccnc3c(-c4ccccc4)c(C)nn23)c1	i	4.1
CCC(NC(=O)c1ccc2nc(-c3ccc(F)cc3)cn2c1)c1cccnc1 (stereo not drawn)	28.2µM*	-5.0
COc1ccccc1-c1cccc(C(=O)N2CCN([S+](=O)([O-])c3cccc(C(F)(F)F)c3)CC2)c1	.	14.2
COc1cccc(-c2ccc(CN3CCCC(N[S+](=O)([O-])c4ccccc4)C3)cc2)c1 (stereo not drawn)	.	-15.3
Cc1nn(-c2ccccc2)c2c1C(C(C)C)N(C1CN(C(=O)c3ccccc3)C1)C2=O (stereo not drawn)	.	19.9
c1cn(CCc2noc(C3CCCO3)n2)c(-c2nc3c(s2)CCCC3)n1 (stereo not drawn)	31.6µM*	3.3
Fc1ccc(CN2CCCC3(CCN(c4cnccn4)C3)C2)cc1F (stereo not drawn)	28.2µM*	-2.4
COc1ccc(-c2nc3n(c2C(=O)Nc2cccc(C(F)(F)F)c2)CCS3(=O)=O)cc1	i	.
O=C(NC1CC1)C1CCCN1c1nc2ncccc2o1 (stereo not drawn)	?	-8.9
CCCCCNC(=O)C1CCCN1C(=O)c1cccc(-c2cccc(OC)c2)c1 (stereo not drawn)	.	-7.0
CC(c1ccc(F)cc1)n1c(-c2cnccn2)n[nH]c1=S (stereo not drawn)	i	.
CS(=O)(=O)CC(O)c1cc2n(n1)CCN(c1cncc(C(N)=O)n1)C2 (stereo not drawn)	25.1µM*	11.2
COCCNC(=O)c1cc(C2CC2)nc2c1c(C1CCCNC1)nn2C (stereo not drawn)	89.1µM*	3.8
O=C(NC1CC1)c1ccc2nnc(-c3ccc(C(F)(F)F)cc3)n2c1	56.2µM*	13.0
Cc1cn2nc(C(=O)NCc3ccncc3)cc2c(N2CCSCC2)n1	i	-3.7
O=C1Nc2ccccc2O[C@H]2C[C@@H]1N(Cc1ccc(C(F)(F)F)cc1)C2	i	-7.7
Cc1ccc(NC(=O)C(C)C)cc1C	i	.
SMILES	KDM5B inhibitor	IP6K1 inh
O=C(CCc1ccc(-c2ccccc2)o1)NC1CCS(=O)(=O)C1 (stereo not drawn)	i	.
CSCCC(=O)N1CCCC(CCc2ccccc2F)C1 (stereo not drawn)	i	-5.8
Cn1cnc2cc(-c3ccccc3)cc(C(=O)NCc3cccnc3)c21	31.6µM*	-1.5
Cc1ccc(SC(=O)c2ccc(F)cc2)cc1	i	.
COc1ccccc1-c1cnc(Nc2cc(F)cc(N3CCOCC3)c2)c2c1CCO2	?	-12.6
O=C1CC2(CCN(CC3CCCCC3)CC2)Oc2ccccc21	31.6µM*	10.2
O=C(COc1ccc(Cl)cc1)Nc1cccc2cccnc12	i	.
FC(F)(F)c1ccc(-c2noc([C@@H]3Cc4nc[nH]c4CN3Cc3cc4ccccc4o3)n2)cc1	25.1µM*	-1.7
Cc1oc(-c2ccccc2)nc1CC(=O)N(C)c1ccccc1	i	.
COCCn1cnc2ccc(OCc3ccc(C(F)(F)F)cc3)nc2c1=O	i	-4.7
CCOC(=O)c1c(C)nc2nc(-c3cccnc3)nn2c1C	i	.
COc1ccc(-c2cc(C(=O)NCc3cccnc3)c3c(c2)N(C)CCO3)cn1	?	-21.4
O=C(NCC(F)F)c1nc2cccnc2n(C2CC2)c1=O	.	-0.4
CN1CCN(c2cc(=O)c3ccnc(-c4cn[nH]c4)c3o2)CC1	28.2µM*	-13.9
O=c1cc(N2CCOCC2)oc2c(-c3ccc(F)cc3)nccc12	35.5µM*	-6.1
CCCc1nc(C(=O)NC2CCCc3nc(N(C)C)ncc32)cs1 (stereo not drawn)	25.1µM*	-11.9
Cc1cccc(N2CCN(c3ncncc3-c3nc(-c4ccccc4)no3)CC2)c1	22.4µM*	1.5
Cc1cc(-c2nc(-c3c(C)noc3C)cc3cc(C)oc23)ccn1	?	-1.0
Cc1cccc(-c2ccc(C=O)cc2)c1	44.7µM*	-15.1
O=C(c1ccoc1)N1CCC(Nc2cccn3ncnc23)CC1	12.6µM*	13.2
O=C(Nc1ccc(Br)cc1Cl)c1cc(=O)c2ccccc2o1	i	.
CCCC1(CO)CCCN(Cc2cn3ccc(C)cc3n2)C1 (stereo not drawn)	?	7.6
CC(C)CCNC(=O)Cn1ccn2nc3c(c2c1=O)CCCC3	20µM*	1.7
O=C(O)CNS(=O)(=O)c1cc(C(=O)O)ccc1C(=O)O	i	.
Cc1cc(C)cc(NC(=O)N2CCC(F)(c3nc(-c4ccncc4)no3)CC2)c1	.	25.3
SMILES	KDM5B inhibitor	IP6K1 inh
COc1ccc(F)cc1-c1cccc(C(=O)NCCNC(=O)C2CCCC2)c1	.	37.0
Cc1ccc(/C=N/NC(=O)C(O)(c2ccccc2)c2ccccc2)s1	i	.
COCCCNC(=S)Nc1ccccc1C(C)(C)C	i	.
COc1ncccc1-c1nc(-c2c(C)noc2C)cc2cc(CN(C)C)oc12	?	-9.7
O=C(Nc1ccc(-c2nnc3n2CCCC3)cc1)c1ccc(F)cc1	i	37.3
CCCCOc1ccc(S(=O)(=O)n2nc(C)c(S(=O)(=O)N3CCCCCC3)c2C)cc1	?	-5.9
Cc1cn2nc(C(=O)NCCC3=CCCCC3)cc2c(N2CCCC2)n1	10µM*	-8.6
O=C(Nc1ccc(I)cc1F)c1ccc(-c2ccccc2)cc1	i	.
COc1cc(-c2onc(C)c2C(=O)NCCCc2ccccc2)cc(OC)c1OC	?	-11.0
Cc1noc(C)c1COc1ccc(C(=O)N[C@@H]2CN(C(=O)Nc3cccc(C(F)(F)F)c3)CCC[C@H]2O)cc1	i	-6.4
Cc1cc(-c2nc(-c3c(C)noc3C)cc3c2cc(C)n3CCN(C)C)ccn1	35.5µM*	-6.7
O=C(NC1CCCC1)c1ccc2nnc(-c3cccc(OC(F)(F)F)c3)n2c1	.	7.7
O=C(Cn1ccn2nc3c(c2c1=O)CCCCC3)Nc1ccccc1C(F)(F)F	?	-1.0
COc1ccc(-c2nc(C(=O)N3CCC(C)CC3)nn2-c2ccccc2Cl)cc1	i	.
Cc1ccc(CNC(=O)c2cc3c(=O)n(Cc4cccnc4)ccc3nc2C)cc1	?	-7.7
CCc1ccc(N2CC(c3noc(-c4ccc(N(C)C)cc4)n3)CC2=O)cc1 (stereo not drawn)	31.6µM*	32.9
CCc1noc(-c2ccn3c(CNC(=O)c4nccc5ccccc45)nnc3c2)n1	?	6.4
O=C(c1cc(C2CC2)[nH]n1)N1CC(F)(F)C[C@H]1c1nc(C2CC2)no1	i	0.7
O=C1NC2(CCCN([S+](=O)([O-])c3ccsc3)C2)COc2ccccc21 (stereo not drawn)	31.6µM*	17.0
COc1ccc(F)cc1-c1cccc(C(=O)NCC(=O)NCCc2cccc(F)c2)c1	.	4.6
